Test results from PubChem BioAssay (NCI).
This is part of a sample that, as a whole, favours compounds with a hit. Of some 83,000 tested, about 20% had one in any assay.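 Cells were grown in 96-well plates and exposed to the test compound at a single concentration for 48 hours; results are reported as percent growth, with values below 10 considered active.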 Unmarked numbers belong to inactive results. Active and inactive are the calls of the source.

Test system: HL-60(TB) leukemia
Experiment: NCI-60 one-dose screen, 48 h (100 = growth as untreated, 0 = no growth, -100 = all killed)
Conditions: 10 µM unless noted

| SMILES | growth |
| --- | --- |
| O=C(NNc1ccccc1)C1CCCN1 (stereo not given) | 9.36% (active) |
| Clc1ccc(/C=N/Nc2nc3ccccc3s2)c(Cl)c1 | 98.5% |
| COc1ccc(NC(=O)c2ccc3c(c2)nc(-c2cc4ccccc4[nH]c2=O)n3-c2cc(C(C)(C)C)[nH]n2)cc1 | 96.8% |
| CS/C(=C\c1ccc(C(=O)c2ccc(C)cc2)n1C)S(C)=O (stereo not given) | 53.6% [100 µM] |
| O=C(CSc1nc2ccc([N+](=O)[O-])cc2[nH]1)Nc1ccc(Br)cc1 | 39.4% |
| C#CC#CC#CC#CC#CC#CC#CC#CCC1OC[C@H](COC(=O)O[C@@H](C(=O)O[C@H]2C[C@@]3(O)[C@@H](OC(=O)c4ccccc4)[C@@H]4[C@]5(OC(C)=O)CO[C@@H]5C[C@H](O)[C@@]4(C)C(=O)[C@H](OC(C)=O)C(=C2C)C3(C)C)[C@@H](NC(=O)c2ccccc2)c2ccccc2)O1 (stereo not given in full) | 8.1% (active) |
| O=C1c2ccccc2C(=O)c2c(NCCN=Cc3ccccc3O)cccc21 | 44% |
| COc1ccc(-c2cnc(-c3ccncc3-c3cccc(OC)c3)o2)cc1 | 0.0287% (active) |
| CCN(CC)c1ccc(/C=C(\C#N)c2cc3ccccc3[nH]2)cc1 | 45.6% |
| CCN(CC)CCOC(=O)c1ccc(N=Nc2ccc(O)c(OC)c2)cc1 | 97.5% |
| COc1cc2c(c(O)c1Cl)C(=O)c1c(O)cc(C[C@H](C)O)cc1[C@H]2[C@H]1c2cc(C[C@H](C)O)cc(O)c2C(=O)c2c1cc(OC)c(Cl)c2O | 1.89% (active) |
| COc1cc(/C=C/C(=O)c2c(C)oc3nc[nH]c(=O)c23)cc(OC)c1OC | 65.9% |
| CCCCCCCCCCCCCCCC(=O)O[C@@H]1[C@@H](O)[C@@H](O)C([C@H](NC(=O)[C@@H]2C[C@@H](CCC)CN2C)[C@H](C)Cl)O[C@@H]1SC (stereo not given in full) | 98.6% |
| C=CCn1c(SCC(=O)Nc2ccc(C(=O)/C=C/c3ccc(Cl)cc3)cc2)nnc1-c1ccc(Cl)c(Cl)c1 | 56.8% |
| C=C(c1ccc(C(=O)NCCCn2ccnc2)cc1)c1cc2c(cc1C)C(C)(C)CCC2(C)C | -47.5% (active) |
| O=C(NCCCN1CCCCC1)c1ccc(-c2nc3ccc4[nH]ncc4c3c3c2CCCC3)cc1 | 93.4% |
| COc1nc(OC)nc(-c2cc(-c3cc(OC)c(OC)c(OC)c3)no2)n1 | 95.2% |
| CC(=O)c1c(C)nc2ccccc2c1/C=C/c1ccc(F)cc1 | 95.6% |
| CCNCC(C)(C)O | 102% |
| CCC(=O)c1ccc(Cl)s1 | 70.4% |

| SMILES | growth |
| --- | --- |
| CCN(CC)c1ccc(/C=N/NC(=O)c2ccccc2Nc2ccnc(C(F)(F)F)c2)c(O)c1 | 60% |
| COc1ccc2nc3cc(Cl)ccc3c(Nc3cc(C(C)C)c(O)cc3C)c2c1 | 7.64% (active) |
| CC1(C)CC2(C)OC2C2(C1)N=NC(=Nc1ccccc1)O2 (stereo not given) | 85.2% |
| COc1ccc(-c2cn[nH]c2-c2cc(OC)c(OC)c(OC)c2)cc1OCc1ccccc1 | 20.4% |
| COc1ccc(OC)c(-c2c(C#N)c(-c3ccc(Cl)cc3)nc3c2c(-c2ccccc2)nn3-c2ccccc2)c1 | 99% |
| CCOC(=O)c1ccccc1SC(C[N+](=O)[O-])c1ccccc1 (stereo not given) | 89.7% |
| c1cc(C2CCCCC2)ccc1-c1cnc2nonc2n1 | -27.3% (active) |
| N#Cc1c(NC(=O)NCc2ccccc2)sc2c1CCCC2 | -4.95% (active) |
| O=C(NC1CC(F)C1)c1cc2cccnc2n1-c1ccc(Cl)c(Cl)c1 (stereo not given) | 97.2% |
| CO[C@@]12C=C[C@@]34CCC(=O)N3c3ccccc3[C@@H](O1)C4C2 | 96.9% |
| Cn1c(C(N)=O)cc2c1-c1nc(NC3CCCCC3)ncc1CCC2 | 105% |
| OCCN1CCN(CCCN2c3ccccc3Sc3ccc(C(F)(F)F)cc32)CC1 | 32.7% |
| COc1ccc(-c2cc(-c3ccccc3)nc(N3CCN(CCNc4ccnc5cc(Cl)ccc45)CC3)n2)cc1 | -39.8% (active) |
| COc1cc(-c2cc(-c3ccc(Nc4nc(Nc5ccccc5)nc(Nc5ccc(Cl)cc5)n4)cc3)nc(N)n2)cc(OC)c1OC | 96.8% |
| CC1(C)CC(=O)C2=C(C1)Oc1nc(N)c(C#N)c(N)c1C2c1ccc(F)cc1 (stereo not given) | 107% |
| COc1ccc(S(=O)(=O)NCCCNc2nccc(-n3ccc4cccnc43)n2)cc1 | 104% |
| COc1ccc(/C=N/OCC(O)CN2CCC(O)CC2)cc1OC1CCCC1 (stereo not given) | 100% |
| CCN1C(=O)N(c2ccccc2)C2Nn3c(s/c(=C4\C(=O)N(C(C)C)c5ccccc54)c3=O)=NC21 (stereo not given) | 97.8% |
| O=C1c2cccnc2-c2ncccc21 | 95.4% [100 µM] |
| S=C(Nc1ccccc1)N1CCCCC1 | 93.5% |
